“And” between values parts separate entries of the source, which are not always exact repeats. Equal entries are not always repeated. Inconclusive results are not listed. Where a call stands in place of a potency, no number is given. Unmarked numbers belong to inactive results. The source made the active and inactive calls. Calls follow the shape of the dose curve; as a rule, active = well fitted curve in the direction sought with a large enough effect in the repeat runs; inconclusive = weak or mixed curves; inactive = no such curve, though single readings can be large; an effect the other way counts as inactive or inconclusive.
Test: qHTS RealTime-Glo MT Cell Viability Assay in HepG2 cells - 16 hour (AID 1224885)
Conditions: RealTime-Glo luminescence; series mostly up to 76.8 µM; activity change, negative = cytotoxic: at the top concentration
In short: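 Cell number in HepG2 cultures estimated from NanoLuc luminescence generated by metabolic reduction of a prosubstrate by living cells. The homogeneous, nonlytic format allowed repeated reads at 0, 8, 16, 24, 32 and 40 h of compound exposure.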
Also: nearly all actives have a fitted effect of over 50% in size.
Potency is read from the fitted curve at half-maximal effect.

Row | SMILES | Potency | activity change, negative = cytotoxic
1 | Brc1ccc(Br)cc1 | inactive | 
2 | [CH3][Sn]([Cl])([Cl])[Cl] | inactive | 
3 | O=C1C(Cl)=C(Cl)C(=O)c2ccccc21 | 21.9 µM (active) and 6.92 µM (active) | 
4 | N#Cc1nn(-c2c(Cl)cc(C(F)(F)F)cc2Cl)c(N)c1S(=O)C(F)(F)F (stereo unspecified) |  | -10.3% [at 35.3 µM]
5 | O=S(=O)(O)C(F)(F)C(F)(F)C(F)(F)C(F)(F)C(F)(F)C(F)(F)C(F)(F)C(F)(F)F | inactive | 
6 | CCCCOCC1CO1 (stereo unspecified) | inactive | 
7 | ClCC(Cl)CCl | inactive | 
8 | O=C1Nc2ccc(Cl)cc2C(c2ccccc2)=NC1O (stereo unspecified) | inactive | 
9 | ClC(Cl)(Cl)Br | inactive | 
10 | CC1=C(C(=O)Nc2ccccc2)SCCO1 | inactive | 
11 | Clc1ccccc1-c1nnc(-c2ccccc2Cl)nn1 | inactive | 
12 | CC1CC(=O)O1 (stereo unspecified) | inactive | 
13 | CCOP(=O)(OCC)OCC | inactive | 

Test: qHTS RealTime-Glo MT Cell Viability Assay in HEK293 cells - 24 hour (AID 1224886); as to activity change, negative = cytotoxicity: top concentration of the series differs between compounds
Conditions: RealTime-Glo luminescence; series mostly up to 76.8 µM; activity change, negative = cytotoxicity: at the top concentration
In short: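 Homogeneous bioluminescent viability format in HEK293 cells (600 cells/well). Following 5 h at 37 C/5% CO2, 23 nL compound was pintooled; the signal was measured repeatedly during 40 h incubation.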

Row | SMILES | Potency | activity change, negative = cytotoxicity
14 | N#CCCCCC#N | inactive | 
15 | COP(=S)(OC)Oc1ccc(S(=O)(=O)N(C)C)cc1 | inactive | 
16 | N#Cc1c(Cl)c(Cl)c(Cl)c(C#N)c1Cl | 2.15 µM (active) and 1.23 µM (active) | 
17 | C[C@]12CC[C@H]3[C@@H](CCC4=CC(=O)CC[C@@H]43)[C@@H]1CC[C@@H]2O | inactive | 
18 | COc1ccc(CO)cc1 | inactive | 
19 | CCC(=O)Nc1ccc(Cl)c(Cl)c1 | 44.5 µM (active) and 43.6 µM (active) | 
20 | NN=C(N)N | inactive | 
21 | OC(c1ccc(Cl)cc1)(c1cncnc1)c1ccccc1Cl (stereo unspecified) | 7.04 µM (active) | 
22 | Cl | inactive | 
23 | CC(C)(c1ccccc1)c1ccc(O)c(C(C)(C)c2ccccc2)c1 | 19.3 µM (active) and 30.9 µM (active) | 
24 | CC(C)(c1ccccc1)c1ccc(O)cc1 | 43.3 µM (active) and 24.5 µM (active) | 
25 | COP(=O)(NC(C)=O)SC (stereo unspecified) | inactive | 
26 | COC(=O)Nc1nc2ccccc2[nH]1 |  | -23.6%
27 | CC(O)CN(CC(C)O)CC(C)O (stereo unspecified) | inactive | 
28 | CCCCSP(=O)(SCCCC)SCCCC | inactive | 
29 | O=P(OCCCl)(OCCCl)OCCCl | inactive | 
30 | CCOS(=O)(=O)OCC |  | 5.65%
31 | CC(C)(O)C#N | inactive | 
32 | CS(=O)(=O)NC(=O)c1cc(Oc2ccc(C(F)(F)F)cc2Cl)ccc1[N+](=O)[O-] | inactive | 

Row | SMILES | Potency | activity change, negative = cytotoxicity
33 | Nc1ccc([N+](=O)[O-])cc1N | inactive | 
34 | Oc1ccc(Cl)cc1Cc1ccccc1 | 21.9 µM (active) and 19.7 µM (active) | 
35 | CCC1(c2ccc(N)cc2)CCC(=O)NC1=O (stereo unspecified) |  | 10.8% [at 35.3 µM]
36 | NC(=O)CN1CCCC1=O | inactive | 
37 | COc1ccc(C=O)cc1OC | inactive | 
38 | O=C(O)c1nn(Cc2ccc(Cl)cc2Cl)c2ccccc12 | inactive | 
39 | Brc1ccc(Br)cc1 | inactive | 
40 | [CH3][Sn]([Cl])([Cl])[Cl] | inactive | 
41 | O=C1C(Cl)=C(Cl)C(=O)c2ccccc21 | 6.19 µM (active) and 9.77 µM (active) | 
42 | N#Cc1nn(-c2c(Cl)cc(C(F)(F)F)cc2Cl)c(N)c1S(=O)C(F)(F)F (stereo unspecified) | 19.6 µM (active) | 
43 | O=S(=O)(O)C(F)(F)C(F)(F)C(F)(F)C(F)(F)C(F)(F)C(F)(F)C(F)(F)C(F)(F)F | inactive | 
44 | CCCCOCC1CO1 (stereo unspecified) | inactive | 
45 | ClCC(Cl)CCl | inactive | 
46 | O=C1Nc2ccc(Cl)cc2C(c2ccccc2)=NC1O (stereo unspecified) |  | -12%
47 | ClC(Cl)(Cl)Br | inactive | 
48 | CC1=C(C(=O)Nc2ccccc2)SCCO1 | inactive | 
49 | Clc1ccccc1-c1nnc(-c2ccccc2Cl)nn1 | inactive | 
50 | CC1CC(=O)O1 (stereo unspecified) | inactive | 
51 | CCOP(=O)(OCC)OCC | inactive | 

From PubChem BioAssay (Tox21)
